High-throughput results deposited in PubChem BioAssay by several laboratories.
DAGLB inh – diacylglycerol lipase beta (human) inhibition. HEK293T DAGLB membrane lysate, EnzChek fluorogenic substrate. inhibition, % at 5.17 µM. 340,000 compounds, 0.059% hits. AID 504411; in the data active means inhibition above about 34%;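 further: 0% = enzyme with vehicle and 100% = wells lacking enzyme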
Rtt109 HAT inh – C. albicans Rtt109 histone acetyltransferase inhibition; Q5AAJ8; purified Rtt109/Vps75, ThioGlo CoA-SH fluorescence, 4 h; inhibition, % at 34.9 µM; 330,000 compounds, 0.16% hits; AID 540336;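 active means inhibition of at least 50% in every replicate; inconclusive means best replicate reaches 50% inhibition but some replicates fall short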
Target sequence (Q5AAJ8 whole entry, looked up): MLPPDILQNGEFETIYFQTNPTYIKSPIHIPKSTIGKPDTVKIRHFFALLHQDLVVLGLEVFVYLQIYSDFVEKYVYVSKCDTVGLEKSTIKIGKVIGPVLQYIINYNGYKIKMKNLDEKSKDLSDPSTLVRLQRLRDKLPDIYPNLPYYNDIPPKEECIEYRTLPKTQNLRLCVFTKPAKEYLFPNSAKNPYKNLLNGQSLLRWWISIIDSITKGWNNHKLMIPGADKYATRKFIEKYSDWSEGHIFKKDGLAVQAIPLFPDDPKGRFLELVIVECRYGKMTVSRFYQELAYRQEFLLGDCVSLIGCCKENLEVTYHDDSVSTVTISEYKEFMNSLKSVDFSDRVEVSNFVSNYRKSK
V-ATPase pH – regulators of yeast V-ATPase proton transport. S. cerevisiae, pHLuorin cytosolic pH fluorescence. response, % at 10 µM. 350,000 compounds, 0.37% hits. AID 504577; in the data active means response mostly above about 7.3%, no sharp cut-off; inactive means mostly below about 5.4%; further: actives read high
beta cell repl – inducers of beta-cell replication in MIN6 cells. MIN6 cells proliferation, ATPlite luminescence, 48 h; cells starved in 0.2% serum; 100% = growth in 10% serum. proliferation, % at 10 µM. 330,000 compounds, 0.29% hits. AID 2380;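 active means compounds whose signal lies at least 3.5 SD above the mean of all wells on their plate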;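 further: 0% = DMSO-treated cells in low-serum medium and 100% = 10% serum control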
HDAC3 inh – inhibitors of human histone deacetylase 3. O15379. recombinant HDAC3, fluorogenic peptide/trypsin coupled, fluorescence. inhibition, % at 8.3 µM. 320,000 compounds, 0.15% hits; in the data active means inhibition above about 26%, passing the limit was not always enough; inconclusive means no clear call, values can overlap the other calls
* marks the source's active call; other numbers are inactive results; u = inconclusive; x = no result given. Sampled rows, rich in hits. Any-hit rate of the full collection: about 0.96%.

SMILES | DAGLB inh | Rtt109 HAT inh | V-ATPase pH | beta cell repl | HDAC3 inh
COc1cccc2cc(C(=O)C3=C(O)C(=O)N(CCN4CCOCC4)C3c3ccc(C(C)(C)C)cc3)oc12 (stereo not given) | 2 | 4 | -2 | -7 | -1
Cc1cc(C)cc(N2C(=O)CC(Sc3ncn[nH]3)C2=O)c1 (stereo not given) | -2 | -4 | 3 | -5 | 29*
COc1ccc(S(=O)(=O)n2nc(OC(=O)c3cccs3)cc2N)cc1 | 9 | 4 | -2 | -1 | 95*
COc1cccc(-c2nn(C)c3sc(C(=O)N4CCN(c5ccccn5)CC4)cc23)c1 | -5 | 51* | 2 | -4 | 12
CCCNc1nc(-c2ccccc2)c(C(=O)OCC)cc1C#N | -12 | -2 | 0 | -4 | 3
CCCCN1C(=O)C(=O)N(c2ccccc2)C1=S | -12 | -3 | 8.8* | -2 | -2
COc1ccc(N2C(S)=C(C#N)C(=O)NC2c2ccc(OC)c(OC)c2)cc1 (stereo not given) | 1 | 110* | -1 | -3 | 5
O=C1C(Cl)=C(N2CCOCC2)C(=O)N1c1cccc(Cl)c1 | 4 | -2 | 3 | -5 | 5
CCOc1cc(S(=O)(=O)N2CCC(Cc3ccccc3)CC2)c(OCC)cc1-n1cnnn1 | -5 | 55* | -5 | -2 | -4
Cc1nnc(Sc2cc(NCCO)c([N+](=O)[O-])c3nonc23)s1 | -2 | -20 | -1 | x | x
C=CCOc1ccc(/C(O)=C2\C(=O)C(=O)N(CCOC)C2c2cccnc2)cc1 (stereo not given) | 0 | 60* | 1 | -3 | -3
CCN(c1ccccc1)S(=O)(=O)c1ccc(Cl)c(C(=O)O)c1 | 0 | -1 | 2 | -3 | 4
N#Cc1ccc(N=c2ssnc2Cl)cc1 | 2 | -5 | 2 | -7 | 38*
O=c1oc(-c2ccccc2Br)nc2ccccc12 | -8 | -14 | -1 | -3 | 44*
CCN1CCN(C2=CC3=CC(=C(C#N)C#N)CCC3CC2)CC1 (stereo not given) | -318 | -2 | 28* | x | x
NC(=O)C1CCN(CC(=O)Nc2ccccc2Sc2ccc(Cl)cc2)CC1 | -1 | 4 | 3 | 0 | -3
O=C(O)CCC(=O)NNC(=O)c1cccc(Cl)c1 | -1 | 1 | 7 | 3 | 2
Cc1ccc(CCC(=O)Nc2ncc(Cc3cccc(Cl)c3Cl)s2)o1 | -5 | 1 | 0 | -3 | -1
CCN1C(=O)N(CC)C2NC(=S)NC21 (stereo not given) | 0 | -10 | -2 | -3 | -4
COc1cc(/C=C/C(=O)c2ccc(NS(=O)(=O)c3ccc(C)cc3)cc2)cc(OC)c1O | 3 | 12 | 113* | x | 4
Cc1cc(C)c[n+](CC(=O)c2ccccc2)c1 | 0 | 1 | -5 | 0 | 0
C=CC[C@H](CC(=O)N(CCO)Cc1ccccc1)C(=O)N[C@@H](C)COC(=O)[C@H](CC=C)CC(=O)OC(C)(C)C | 0 | -5 | -6 | -2 | 11
CC(C)CCSc1nc2[nH]ncc2c(=O)[nH]1 | -2 | x | 48* | 0 | -6
COc1ccc(N2CSC3=C(C#N)C(c4cccc(OC)c4OC)CC(=O)N3C2)cc1 (stereo not given) | 1 | -1 | -2 | -4 | 56*
O=C(CSc1nnc(Cc2cccs2)n1C1CCCCC1)N1CCN(C(=O)c2ccco2)CC1 | 0 | 51* | 0 | 0 | 9
SMILES | DAGLB inh | Rtt109 HAT inh | V-ATPase pH | beta cell repl | HDAC3 inh
CCOC(=O)c1c(C)[nH]c(C)c1C(=O)CSc1nc2ccccc2c(=O)n1-c1ccc(Cl)cc1 | -3 | -1 | -2 | -3 | 6
CC(C)c1ccc(S(=O)(=O)N2CCN(C(=O)c3cc([N+](=O)[O-])ccc3N3CCOCC3)CC2)cc1 | 3 | 5 | 3 | 0 | -9
CN(CC(=O)Nc1cccc(C(F)(F)F)c1)C1=NS(=O)(=O)c2ccccc21 | -1 | -5 | 13* | -4 | 3
Cn1c(SCc2ccc(F)cc2)nnc1-c1ccccn1 | 1 | 6 | -1 | 0 | 2
CCOC(=O)c1c(C)[nH]c(C)c1C(=O)CSc1nc2ccccc2n1CCC#N | -3 | 3 | -2 | 2 | -2
CC(=C/c1ccccc1)/C=N/n1c(-c2ccncc2)n[nH]c1=S | -1 | 8 | 2 | 15* | 3
CCOC(=O)c1c(C)oc2c(F)c(F)c(F)c(F)c2c1=O | 4 | 4 | 2 | -4 | -2
CSc1ccc(CN(C)C(=O)CCNS(=O)(=O)c2ccc(C)c(C)c2)cc1 | -2 | 8 | 1 | 1 | 3
CC(=O)c1ccc(OC(=O)c2ccc(Br)o2)cc1 | 3 | 6 | -4 | -3 | 67*
COC(=O)C1=C(C(=O)OC)[C@@H]2N(C)c3ccc(OC)cc3[C@@]23C[C@@H](C(=O)OC)N(C(=O)c2ccc(Br)cc2)C3=N1 | 0 | -10 | -3 | -9 | 4
O=C(NCc1ccco1)[C@@H]1CSC2c3ccccc3C(=O)N21 (stereo not given in full) | 2 | 0 | -4 | -2 | 4
CC(NC(=O)COC(=O)c1cc(S(=O)(=O)N2CCOCC2)ccc1F)c1ccccc1 (stereo not given) | 0 | -3 | 5 | -4 | -3
O=C(NCc1ccco1)C(=O)N1CCCC1 | -2 | -3 | 1 | -3 | 0
CCOC(=O)N1CCC(NS(=O)(=O)c2cc(C(=O)OC)n(C)c2)CC1 | -2 | 9 | 1 | 3 | -1
CCc1ccccc1NC1=NCC(=O)N1Cc1ccccc1 | -4 | -6 | 16* | -2 | 7
Nc1ccccc1NC(=O)c1ccccc1 | -3 | -8 | -4 | -2 | 75*
CCCCCCn1c(Br)nc2c1c(=O)n(C)c(=O)n2C | -3 | 0 | 1 | 1 | 4
CCCC(=O)n1nc(-c2ccco2)nc1N | 3 | 3 | 4 | 3 | 40*
CCOc1cc(C(c2c(O)nc(SC)[nH]c2=O)c2c(O)nc(SC)[nH]c2=O)ccc1O | x | x | 1 | 0 | 1
O=C(NCC1COCCO1)c1ccc(OC2CCN(CCc3ccccc3)CC2)cc1 (stereo not given) | 1 | -4 | -1 | -3 | x
CCn1c(CCNC(=O)c2cccs2)nnc1SCC(=O)c1ccc(OC)cc1 | -4 | -11 | 1 | -3 | 27*
O=C1CSC(=S)N1/N=C/c1ccc(O)c(O)c1O | 1 | 196* | -1 | -6 | 5
CCOC(=O)N1CCN(Cc2c(O)ccc3ccccc23)CC1 | -2 | 133* | 2 | 0 | -1
Nc1nonc1-n1nnc(C(=O)N/N=C/c2ccc3c(c2)OCO3)c1CSc1ccccc1 | 2 | -3 | -1 | -3 | -5
Cc1nc(-c2ccc3c(c2)OCCCO3)cs1 | 2 | -9 | -2 | -2 | 41*
COc1ccc(C(=O)Nc2cc(OC)c(NC(=O)c3ccco3)cc2OC)cc1 | 2 | 57* | 8 | 2 | 2
Nc1nc(-c2ccccn2)nc(N)c1Cc1ccc(Cl)cc1Cl | -4 | 5 | 11* | -4 | 1
